Measurements as given in PubChem BioAssay (NCI).
The panel holds about 79,000 compounds, 15% with a hit somewhere; the sample as a whole holds those more often. A number with no mark means an inactive call. Calls of active or inactive are those of the source. No stated cut-off is given here; in the data, active means growth inhibition above about 70%; inactive means the rest.

Assay: NCI Yeast Anticancer Drug Screen. Data for the bub3 strain (AID 167)
Conditions: S. cerevisiae bub3 mutant strain, at 33.0 µM, active compounds read high
In short: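 Screening used yeast with an engineered genetic alteration affecting cell cycle control. Compound-exposed cultures were compared with vehicle cultures, and reduced growth was taken as inhibition.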
`S=C(S)NN1CCOCC1` showed a growth inhibition of 7%.
In the case of `COc1cc2c3c(cccc3c1)C(=O)N(CCN(C)C)C2=O`, the growth inhibition was -10%.
For `COC(=O)C1=C(C)NC(C)=C(C(=O)OCCCN2CCC(c3ccccc3)(c3ccccc3)CC2)C1c1cccc([N+](=O)[O-])c1` (stereo not given), the growth inhibition was 98% (active).
`c1ccc2c(c1)Oc1cccc3cccc-2c13` gave a growth inhibition of 17%.
With `CN(C)CCOc1ccc2c(c1)C/C(=C/c1ncc([N+](=O)[O-])n1C)C2=O` the growth inhibition was 20%.
With `Cc1ccc(CCC2=CCCc3c2ccc2ccccc32)cc1` the growth inhibition was 5%.
With `CNC(=O)OCc1c(COC(=O)NC)c(-c2ccc(Cl)c(Cl)c2)n2c1CCC2` the growth inhibition was 93% (active).
With `Clc1ccccc1C1OC1c1ccccc1Cl` (stereo not given) the growth inhibition was -42%.
For `O=[N+]([O-])c1cc(CCl)ccc1CCl`, the growth inhibition was 92% (active).
For `O=C1C=CC(=O)c2c(O)c(Nc3ccc(OC(F)(F)F)cc3)c(Cl)c(O)c21`, the growth inhibition was 48%.
Molecule `S=c1[nH]nc(Nc2ccc(Cl)cc2)s1` has a growth inhibition of -10%.
In the case of `Cn1ccnc1Oc1ccc(Cl)cc1`, the growth inhibition was 25%.
`BrCc1cccc2ccc3cccc(CBr)c3c12` gave a growth inhibition of -11%.
In the case of `O=C1c2ccccc2-c2nc3ccccc3nc21`, the growth inhibition was 46%.
`CCCCCCCCCCCCCCCCCCNC` gave a growth inhibition of 20%.
With `Oc1ccc(NCn2c(=S)sc3ccccc32)cc1` the growth inhibition was 68%.
With `O=C1C2CC[C@@H]3C(=O)C(Cl)(Cl)[C@@H]3CCC2C1(Cl)Cl` (stereo not given in full) the growth inhibition was 10%.
`CC[n+]1ccc2c(C)c3[nH]c4ccc(O)cc4c3c(C)c2c1` showed a growth inhibition of 3%.
In the case of `Cc1ccc(-n2cc(-c3ccc(Cl)cc3)c(C#N)c2N)cc1`, the growth inhibition was -2%.
In the case of `CC(=O)[O][Bi]([c]1ccccc1)[c]1ccccc1`, the growth inhibition was 91% (active).
For `CC1=C(SCCO)C(=O)c2ccccc2C1=O`, the growth inhibition was 29%.
Work on `C/C(=N\O)C1CC2C=C(C#N)C1N(Cc1ccccc1)C2` (stereo not given) yielded a growth inhibition of -2%.
`CC(Br)C(=O)c1ccc2cc(Br)c3ccccc3c2c1` (stereo not given) gave a growth inhibition of 2%.
Molecule `Nc1nc(-c2cccnc2)cc(-c2cc(-c3cccnc3)nc(N)n2)n1` has a growth inhibition of -2%.
In the case of `CC(C)=CC(=O)O[C@@H]1CC(C)(C)CC2C3=CCC4[C@]56CC[C@](O)(OC5)C(C)(C)C6CC[C@@]4(C)C3(C)CC[C@]21C(=O)O` (stereo not given in full), the growth inhibition was 92% (active).
Molecule `CCC(C)COC(=O)c1ccc(N=Cc2ccc(C=Nc3ccc(C(=O)OCC(C)CC)cc3)cc2)cc1` (stereo not given) has a growth inhibition of 10%.
In the case of `Oc1cccc2c(Cl)ccnc12`, the growth inhibition was 92% (active).
In the case of `O=C(O)c1cccc(-c2c3ccc(=O)cc-3oc3cc(O)ccc23)c1`, the growth inhibition was 79% (active).
`CN(CCc1ccccn1)c1ccc2c(c1)Cc1ccccc1-2` showed a growth inhibition of 21%.
`Cc1cc(S(=O)(=O)/N=C(/NN)NNc2cccc(C(F)(F)F)n2)c(S)cc1Cl` gave a growth inhibition of -4%.
`O=C1C2C(C(=O)N1c1ccc(OCc3ccccc3)cc1)C1c3ccccc3C2C2CCCCN21` (stereo not given) showed a growth inhibition of 23%.
In the case of `Nc1ccccc1CC(O)C(=O)O` (stereo not given), the growth inhibition was 70% (active).
With `O=C(O)C1CCCCC1c1c2ccc(=O)c(O)c-2oc2c(O)c(O)ccc12` (stereo not given) the growth inhibition was 72% (active).
`Cc1ccc2ccc(O)cc2c1` gave a growth inhibition of 14%.
With `O=C1C(=O)c2ccccc2C=C1[N+](=O)[O-]` the growth inhibition was 4%.
For `COC(=O)c1ccc(NCC2=CC(=O)C=CC2=O)cc1O`, the growth inhibition was 95% (active).
With `C(CCSC1=NCCN1)CSC1=NCCN1` (tested in a mixture with another compound) the growth inhibition was 99% (active).
In the case of `N#Cc1c(N)[nH]c2ccc(Sc3ccccc3)cc12`, the growth inhibition was 93% (active).
In the case of `CCNc1nnc(CSc2nc(-c3ccccc3)c(-c3ccccc3)[nH]2)s1`, the growth inhibition was 87% (active).
Molecule `CC[C@@]1(O)C(=O)OCc2c1cc1n(c2=O)Cc2cc3c(N)cccc3nc2-1` has a growth inhibition of -7%.

Same assay, conditions: S. cerevisiae bub3 mutant strain, at 50.0 µM (retest, dose inferred, filed as 5.0), active compounds read high
For `S=C(S)NN1CCOCC1`, the growth inhibition was 70% (active).
For `COc1cc2c3c(cccc3c1)C(=O)N(CCN(C)C)C2=O`, the growth inhibition was 21%.
With `COC(=O)C1=C(C)NC(C)=C(C(=O)OCCCN2CCC(c3ccccc3)(c3ccccc3)CC2)C1c1cccc([N+](=O)[O-])c1` (stereo not given) the growth inhibition was 97% (active).
Molecule `c1ccc2c(c1)Oc1cccc3cccc-2c13` has a growth inhibition of 55%.
Work on `CN(C)CCOc1ccc2c(c1)C/C(=C/c1ncc([N+](=O)[O-])n1C)C2=O` yielded a growth inhibition of 6%.
In the case of `Cc1ccc(CCC2=CCCc3c2ccc2ccccc32)cc1`, the growth inhibition was 84% (active).
With `CNC(=O)OCc1c(COC(=O)NC)c(-c2ccc(Cl)c(Cl)c2)n2c1CCC2` the growth inhibition was 99% (active).
In the case of `Clc1ccccc1C1OC1c1ccccc1Cl` (stereo not given), the growth inhibition was 98% (active).
With `O=[N+]([O-])c1cc(CCl)ccc1CCl` the growth inhibition was 97% (active).
Work on `O=C1C=CC(=O)c2c(O)c(Nc3ccc(OC(F)(F)F)cc3)c(Cl)c(O)c21` yielded a growth inhibition of 65%.
With `S=c1[nH]nc(Nc2ccc(Cl)cc2)s1` the growth inhibition was 38%.
Molecule `Cn1ccnc1Oc1ccc(Cl)cc1` has a growth inhibition of 55%.
Work on `BrCc1cccc2ccc3cccc(CBr)c3c12` yielded a growth inhibition of 50%.
`O=C1c2ccccc2-c2nc3ccccc3nc21` showed a growth inhibition of 39%.
For `CCCCCCCCCCCCCCCCCCNC`, the growth inhibition was 96% (active).
For `Oc1ccc(NCn2c(=S)sc3ccccc32)cc1`, the growth inhibition was 98% (active).
`O=C1C2CC[C@@H]3C(=O)C(Cl)(Cl)[C@@H]3CCC2C1(Cl)Cl` (stereo not given in full) gave a growth inhibition of 10%.
In the case of `CC[n+]1ccc2c(C)c3[nH]c4ccc(O)cc4c3c(C)c2c1`, the growth inhibition was 28%.
With `Cc1ccc(-n2cc(-c3ccc(Cl)cc3)c(C#N)c2N)cc1` the growth inhibition was 64%.
In the case of `CC(=O)[O][Bi]([c]1ccccc1)[c]1ccccc1`, the growth inhibition was 96% (active).
For `CC1=C(SCCO)C(=O)c2ccccc2C1=O`, the growth inhibition was 77% (active).
`C/C(=N\O)C1CC2C=C(C#N)C1N(Cc1ccccc1)C2` (stereo not given) showed a growth inhibition of 13%.
With `CC(Br)C(=O)c1ccc2cc(Br)c3ccccc3c2c1` (stereo not given) the growth inhibition was 23%.
With `Nc1nc(-c2cccnc2)cc(-c2cc(-c3cccnc3)nc(N)n2)n1` the growth inhibition was -5%.
For `CC(C)=CC(=O)O[C@@H]1CC(C)(C)CC2C3=CCC4[C@]56CC[C@](O)(OC5)C(C)(C)C6CC[C@@]4(C)C3(C)CC[C@]21C(=O)O` (stereo not given in full), the growth inhibition was 91% (active).
For `CCC(C)COC(=O)c1ccc(N=Cc2ccc(C=Nc3ccc(C(=O)OCC(C)CC)cc3)cc2)cc1` (stereo not given), the growth inhibition was 3%.
For `Oc1cccc2c(Cl)ccnc12`, the growth inhibition was 100% (active).
With `O=C(O)c1cccc(-c2c3ccc(=O)cc-3oc3cc(O)ccc23)c1` the growth inhibition was 69%.
`CN(CCc1ccccn1)c1ccc2c(c1)Cc1ccccc1-2` showed a growth inhibition of 30%.
`Cc1cc(S(=O)(=O)/N=C(/NN)NNc2cccc(C(F)(F)F)n2)c(S)cc1Cl` showed a growth inhibition of 47%.
In the case of `O=C1C2C(C(=O)N1c1ccc(OCc3ccccc3)cc1)C1c3ccccc3C2C2CCCCN21` (stereo not given), the growth inhibition was 47%.
In the case of `Nc1ccccc1CC(O)C(=O)O` (stereo not given), the growth inhibition was 90% (active).
With `O=C(O)C1CCCCC1c1c2ccc(=O)c(O)c-2oc2c(O)c(O)ccc12` (stereo not given) the growth inhibition was 80% (active).
With `Cc1ccc2ccc(O)cc2c1` the growth inhibition was 23%.
With `O=C1C(=O)c2ccccc2C=C1[N+](=O)[O-]` the growth inhibition was 8%.
For `COC(=O)c1ccc(NCC2=CC(=O)C=CC2=O)cc1O`, the growth inhibition was 98% (active).
For `C(CCSC1=NCCN1)CSC1=NCCN1` (tested in a mixture with another compound), the growth inhibition was 98% (active).
For `N#Cc1c(N)[nH]c2ccc(Sc3ccccc3)cc12`, the growth inhibition was 51%.
With `CCNc1nnc(CSc2nc(-c3ccccc3)c(-c3ccccc3)[nH]2)s1` the growth inhibition was 97% (active).
For `CC[C@@]1(O)C(=O)OCc2c1cc1n(c2=O)Cc2cc3c(N)cccc3nc2-1`, the growth inhibition was 1%.
